From PubChem BioAssay AID588722 (National Center for Advancing Translational Sciences (NCATS), 2011)
Active and inactive are the calls of the source.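 Rule for the calls: active = potency under 20 µM; inactive = the rest.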

Assay: High Content Assay for Compounds that inhibit the Assembly of the Perinucleolar Compartment:Cell Migration
Settings: PC3M cell invasion in 3D collagen microchannel, Hoechst imaging
Excerpt: The perinucleolar compartment (PNC) is a non-membrane-bound nuclear subdomain that is associated with but structurally distinct from the nucleolus. The PNC is a heritable trait, in which the number of PNCs per cell in daughter cells often mimics that of their mother cells. The PNC is heterogeneous in shape, is stable through interphase, disassembles during mitosis, and reassembles in early G1. The PNC is concentrated with newly synthesized RNA polymerase III (pol III) RNAs (MRP RNA, RNAse P H1 RNA, hY RNAs[hY1, 2, 5], Alu RNA, and SRP [7SL] RNA) and RNA binding proteins (nucleolin, PTB, CUG-BP, KSRP, Raver1, Raver2, and Rod). […] In collaboration between Sui Huang from Northwestern University and the NCGC, a high content assay was developed and screened. The hits were then tested in follow-up assays. High-content tumor cell migration assays in 3-dimensional extracellular matrices are powerful tools for modeling and understanding the biology of this critical step in the process of metastasis. However, most of the available methods are not amenable to the throughput required by studies of comparative pharmacology or small scale screening. For this reason, we worked with BellBrook Labs(R) to test our compounds in their automated high-content tumor cell invasion assays.[35] A standard screening-sized plate with an array of embedded microchannels was designed and constructed from common thermoplastics. NIH Chemical Genomics Center [NCGC] NIH Molecular Libraries Probe Centers Network [MLPCN] MLPCN Grant: MH082371 Assay Submitter (PI): Sui Huang, Northwestern University, Feinberg School of Medicine, Cell and Molecular Biology, Chicago, Illinois.
PC3M cells were tested for invasion through 3D fibrillar collagen in the Iuvo Single Microchannel Plate, in the presence of varying levels of test compounds. Channels were prefilled with 820 nL of 3-dimensional type I collagen at 1 mg/mL, through the input port. Following gelation, 2,000 PC3M cells were seeded into the output port using growth media (RPMI + 10% FBS with antibiotics) in a volume of 5 microL. Cells were incubated in a 37 masculineC incubator inside a humidified container to control evaporation (Bioassay dish, Corning). Media including test compounds was changed daily for 5 days. At the end of the assay, cells were fixed and stained with Hoechst 33342, then imaged with 4x objective under epifluorescence. Under these conditions, we can reliably identify cells across the 140 microm height range of the microchannel. Test compounds were serially diluted by a factor of 3, to produce 10 concentrations ranging from 50 or 100 microM to 2.5 nM.

SMILES	Potency	outcome
CSc1nnc2c3ccccc3n(CCc3ccccc3)c2n1	4.3 µM (active)	–
COc1ccc(-n2c(SC(C)C(=O)Nc3ncc(Cl)cc3Cl)nc3ccccc32)cc1 (stereo unspecified)	–	inactive
O=C(Nc1cccnc1)c1cccs1	1.6 µM (active)	–
CN1c2ccccc2C(C)(C)C12CC(c1ccc(Cl)c(S(=O)(=O)N3CCCC3)c1)=NO2 (stereo unspecified)	3.2 µM (active)	–
N=c1c2c(-c3ccccc3)c(-c3ccccc3)n(Cc3ccccc3)c2ncn1CCCO	11.5 µM (active)	–
COC(=O)c1c(-c2ccccc2)csc1NC(=O)c1c(-c2ccccc2)noc1C	–	inactive
CCOC(=O)Cn1c(-c2nonc2NC(=O)c2ccccc2F)nc2ccccc21	–	inactive
CCN(CC)C(=O)N1c2ccccc2C=Cc2ccccc21	2.1 µM (active)	–
Cc1oc(-c2ccccc2Cl)nc1CSCC(=O)N1CCCC1	6.2 µM (active)	–
Cc1c(NC(=O)COC(=O)c2cc(-c3ccc(-c4ccccc4)cc3)nc3ccccc23)c(=O)n(-c2ccccc2)n1C	0.117 µM (active)	–
COc1ccc(-c2nc(NC(=O)c3n[nH]c(=O)c4ccccc34)sc2C)cc1	3.8 µM (active)	–
